# Laboratory results taken from paper PMC5700166.
# Residue numbers refer to the chain shown, from its start.
# Experiments:
# Test in all cases: protein-binding microarray (PBM); PBM: ~300 nM protein, 6 mM HEPES pH 7.8, 80 mM KCl, 0.5 mM EDTA, 0.5 mM EGTA, 6% glycerol, 35 ng/ul poly-dIdC, 1% milk, 1 h, room temperature; Ap Aiptasia and Nv Nematostella (sea anemones) / Co Capsaspora / Aq Amphimedon (sponge) / Dm Drosophila / Hu human; RHD is the Rel homology domain; high values mean tight binding
# Conditions in all cases: dsDNA, one strand shown
# GST-Ap-NF-kB RHD = target: T1, GST-Ap-NF-kB RHD (Exaiptasia pallida (Aiptasia), UniProt A0A913YAJ5 2-422)
# T1 sequence: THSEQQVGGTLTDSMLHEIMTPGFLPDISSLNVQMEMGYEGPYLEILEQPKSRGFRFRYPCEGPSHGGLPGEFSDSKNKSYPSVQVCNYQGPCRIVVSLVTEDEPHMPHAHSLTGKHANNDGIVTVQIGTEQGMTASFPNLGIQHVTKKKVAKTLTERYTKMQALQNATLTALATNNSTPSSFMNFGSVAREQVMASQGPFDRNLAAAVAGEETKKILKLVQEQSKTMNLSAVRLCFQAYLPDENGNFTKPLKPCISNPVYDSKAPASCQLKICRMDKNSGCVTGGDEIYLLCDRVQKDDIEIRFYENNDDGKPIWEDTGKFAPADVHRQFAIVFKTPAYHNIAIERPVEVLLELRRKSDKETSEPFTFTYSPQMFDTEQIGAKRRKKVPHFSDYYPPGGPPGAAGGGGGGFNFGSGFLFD
# [1] = target: T2, GST-Nv-NF-kB (Cys allele) (Nematostella vectensis, UniProt E5G601 2-411)
# T2 sequence: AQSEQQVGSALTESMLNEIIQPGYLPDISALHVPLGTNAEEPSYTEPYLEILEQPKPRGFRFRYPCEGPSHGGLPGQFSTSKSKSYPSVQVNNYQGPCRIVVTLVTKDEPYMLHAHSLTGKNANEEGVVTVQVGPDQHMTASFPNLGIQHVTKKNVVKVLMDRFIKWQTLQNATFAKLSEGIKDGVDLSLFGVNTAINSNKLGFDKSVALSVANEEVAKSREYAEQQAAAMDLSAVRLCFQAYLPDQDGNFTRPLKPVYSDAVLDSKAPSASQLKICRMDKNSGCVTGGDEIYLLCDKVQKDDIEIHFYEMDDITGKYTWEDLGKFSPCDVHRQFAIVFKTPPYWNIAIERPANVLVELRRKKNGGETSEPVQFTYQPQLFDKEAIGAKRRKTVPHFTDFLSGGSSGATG
# GST-Aq-NF-kB = target: T3, GST-Aq-NF-kB (Amphimedon queenslandica, UniProt A9Y5G7 2-389)
# T3 sequence: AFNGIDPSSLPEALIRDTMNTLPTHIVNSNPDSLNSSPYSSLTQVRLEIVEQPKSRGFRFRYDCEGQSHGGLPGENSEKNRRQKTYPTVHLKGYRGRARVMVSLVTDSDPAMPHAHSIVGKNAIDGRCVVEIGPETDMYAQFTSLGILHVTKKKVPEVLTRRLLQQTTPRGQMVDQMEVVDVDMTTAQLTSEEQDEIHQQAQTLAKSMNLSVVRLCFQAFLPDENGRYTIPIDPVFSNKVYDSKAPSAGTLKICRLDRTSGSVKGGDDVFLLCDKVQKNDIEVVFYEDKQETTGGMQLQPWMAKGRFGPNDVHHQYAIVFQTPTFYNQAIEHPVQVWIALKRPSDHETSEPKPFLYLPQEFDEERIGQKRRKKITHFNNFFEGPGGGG
# GST-Hu-p50 = GST-Hu-p50 (Homo sapiens, UniProt P19838 7-356)
# [2] = target: T4, GST-Nv-NF-kB (Ser allele) (Nematostella vectensis, UniProt A7UNT2 2-411)
# T4 sequence: T2 sequence with Q21R, C66S, S207N, E215Q, V217A, E225K, A268E, D399E
# GST-Co-NF-kB = target: T5, GST-Co-NF-kB (Capsaspora owczarzaki, UniProt F1ARL5 200-546)
# T5 sequence: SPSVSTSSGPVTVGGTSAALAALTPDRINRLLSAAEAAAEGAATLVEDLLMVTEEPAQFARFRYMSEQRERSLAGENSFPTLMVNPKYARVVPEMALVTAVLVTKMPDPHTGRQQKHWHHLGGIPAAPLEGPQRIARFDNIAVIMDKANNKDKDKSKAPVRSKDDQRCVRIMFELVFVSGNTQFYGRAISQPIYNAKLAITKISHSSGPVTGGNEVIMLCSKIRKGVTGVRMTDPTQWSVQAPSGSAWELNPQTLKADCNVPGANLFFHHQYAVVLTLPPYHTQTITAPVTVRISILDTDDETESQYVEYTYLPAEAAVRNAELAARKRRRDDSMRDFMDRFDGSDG
# Chain of GST-Hu-p50 (P19838 7-356): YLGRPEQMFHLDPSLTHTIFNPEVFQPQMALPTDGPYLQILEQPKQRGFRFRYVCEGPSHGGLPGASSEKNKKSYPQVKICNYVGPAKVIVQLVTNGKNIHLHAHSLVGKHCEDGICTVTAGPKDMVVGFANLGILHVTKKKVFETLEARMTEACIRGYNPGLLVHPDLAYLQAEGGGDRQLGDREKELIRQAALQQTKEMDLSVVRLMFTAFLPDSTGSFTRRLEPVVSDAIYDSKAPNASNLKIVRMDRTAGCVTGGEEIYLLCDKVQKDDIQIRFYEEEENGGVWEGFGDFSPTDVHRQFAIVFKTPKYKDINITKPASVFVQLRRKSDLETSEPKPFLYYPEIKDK
Sequence,binding signal (GST-Ap-NF-kB RHD) [z-score],binding signal [1] [z-score],binding signal (GST-Aq-NF-kB) [z-score],binding signal (GST-Hu-p50) [z-score],binding signal [2] [z-score],binding signal (GST-Co-NF-kB) [z-score]
CCGATTAACATCAGGAAGCTCCCTGATGTTAATCGGGTCTTGATTCGCTTGACGCTGCTG,1.2,1.37,3.72,1.33,–,–
CCGATTAACATCAGGCTATTCCCTGATGTTAATCGGGTCTTGATTCGCTTGACGCTGCTG,1.73,2.68,3.74,1.4,1.67,1.6
CCGATTAACATCATGTTAGGGAATGATGTTAATCGGGTCTTGATTCGCTTGACGCTGCTG,1.38,3.63,4.43,2.03,2.76,1.51
CCGATTAACATCAGTATGGGAAATGATGTTAATCGGGTCTTGATTCGCTTGACGCTGCTG,1.32,2.39,1.79,1.28,2.22,2.14
CCGATTAACATCAGTCCCACAGATGATGTTAATCGGGTCTTGATTCGCTTGACGCTGCTG,1.45,1.55,1.95,2.52,–,–
CCGATTAACATCAAACTGGGAAATGATGTTAATCGGGTCTTGATTCGCTTGACGCTGCTG,1.13,2.35,1.06,1.62,1.79,2.64
CCGATTAACATCAAAGGGGCTACTGATGTTAATCGGGTCTTGATTCGCTTGACGCTGCTG,2.79,3.08,3.2,3.13,2.12,–
CCGATTAACATCAAGAATTTCCGTGATGTTAATCGGGTCTTGATTCGCTTGACGCTGCTG,–,–,1.89,–,–,–
CCGATTAACATCAGGGGCAGGGATGATGTTAATCGGGTCTTGATTCGCTTGACGCTGCTG,2.32,1.46,2.02,2.01,1.47,1.59
CCGATTAACATCAGGCAACTCCCTGATGTTAATCGGGTCTTGATTCGCTTGACGCTGCTG,1.44,2.44,4.28,2.67,1.64,1.09
CCGATTAACATCACACATGCCCCTGATGTTAATCGGGTCTTGATTCGCTTGACGCTGCTG,1.13,1.37,1.68,1.36,1.04,1.12
CCGATTAACATCAGCAAAATTCCTGATGTTAATCGGGTCTTGATTCGCTTGACGCTGCTG,–,–,1.04,–,–,–
CCGATTAACATCAGCACGGGAAATGATGTTAATCGGGTCTTGATTCGCTTGACGCTGCTG,1.76,2.98,2.77,1.64,2.41,2.59
CCGATTAACATCAAGAAATTCCGTGATGTTAATCGGGTCTTGATTCGCTTGACGCTGCTG,–,–,1.24,1.41,–,–
CCGATTAACATCAACTTGGGAAATGATGTTAATCGGGTCTTGATTCGCTTGACGCTGCTG,1.31,2.47,1.15,1.54,2.1,2.33
CCGATTAACATCAGCTAGTCCCTTGATGTTAATCGGGTCTTGATTCGCTTGACGCTGCTG,3.99,3.63,3.06,2.73,2.09,–
CCGATTAACATCACGGAATATCCTGATGTTAATCGGGTCTTGATTCGCTTGACGCTGCTG,–,–,1.48,–,–,–

Sequence,binding signal (GST-Ap-NF-kB RHD) [z-score],binding signal [1] [z-score],binding signal (GST-Aq-NF-kB) [z-score],binding signal (GST-Hu-p50) [z-score],binding signal [2] [z-score],binding signal (GST-Co-NF-kB) [z-score]
CCGATTAACATCATCCCGGGAAATGATGTTAATCGGGTCTTGATTCGCTTGACGCTGCTG,1.98,2.94,2.23,1.36,2.26,3.63
CCGATTAACATCATGTACGGGAATGATGTTAATCGGGTCTTGATTCGCTTGACGCTGCTG,1.13,2,3.27,1.26,1.46,2.7
CCGATTAACATCATCAGTTTCCCTGATGTTAATCGGGTCTTGATTCGCTTGACGCTGCTG,2.11,3.16,2.58,1.61,4.41,2.69
CCGATTAACATCACCATGGGAAATGATGTTAATCGGGTCTTGATTCGCTTGACGCTGCTG,1.25,2.23,1.76,1.98,1.45,2.04
CCGATTAACATCAATGTGGGAAATGATGTTAATCGGGTCTTGATTCGCTTGACGCTGCTG,1.32,2.75,1.55,1.92,2.53,2.85
CCGATTAACATCAGATATTACCCTGATGTTAATCGGGTCTTGATTCGCTTGACGCTGCTG,2.58,3.48,4.82,2.16,3.01,2.75
CCGATTAACATCACGGCATTTCCTGATGTTAATCGGGTCTTGATTCGCTTGACGCTGCTG,–,–,1.96,–,–,–
CCGATTAACATCAAGGAAATTTCTGATGTTAATCGGGTCTTGATTCGCTTGACGCTGCTG,–,–,1.71,1.21,–,–
CCGATTAACATCATGGGGAGGAATGATGTTAATCGGGTCTTGATTCGCTTGACGCTGCTG,3.58,3.68,2.28,2.59,4.26,6.46
CCGATTAACATCAAAATTTCCAGTGATGTTAATCGGGTCTTGATTCGCTTGACGCTGCTG,–,–,1.04,1.16,–,–
CCGATTAACATCAAGGTGGGAATTGATGTTAATCGGGTCTTGATTCGCTTGACGCTGCTG,1.55,3.21,1.99,1.71,2.3,2.52
CCGATTAACATCAGAATTCTCCCTGATGTTAATCGGGTCTTGATTCGCTTGACGCTGCTG,2.74,4.1,4.02,3.58,3.64,2.57
CCGATTAACATCAAAATTTTCCGTGATGTTAATCGGGTCTTGATTCGCTTGACGCTGCTG,–,–,1.74,1.66,–,–
CCGATTAACATCAGGAAACGCCCTGATGTTAATCGGGTCTTGATTCGCTTGACGCTGCTG,–,–,3.05,–,–,–
CCGATTAACATCAGGGAAATGTATGATGTTAATCGGGTCTTGATTCGCTTGACGCTGCTG,3.08,4.81,4.45,3.4,4.88,3.3
CCGATTAACATCACTCTTTTCCCTGATGTTAATCGGGTCTTGATTCGCTTGACGCTGCTG,2.32,3.09,2.63,1.85,4.46,2.99
